Among the test systems are HCT-15 colon; HT29 colon; SNB-75 CNS; SNB-19 CNS; U251 CNS; PC-3 prostate; SK-MEL-5 melanoma; UACC-62 melanoma; LOX IMVI melanoma; SK-MEL-28 melanoma.
What all share (assay): NCI-60 one-dose screen, 48 h (100 = growth as untreated, 0 = no growth, -100 = all killed)
Common to all, as to settings: 10 µM unless noted

Molecules are shown by their SMILES. The panel holds about 83,000 compounds, 20% with a hit somewhere; the sample as a whole holds those more often.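 Step 1: grow cells in 96-well plates. Step 2: add test compound at a single concentration. Step 3: incubate 48 h. Step 4: record percent growth.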 Values without a mark were called inactive. Activity calls are given as the source filed them. Rule for the calls: active = growth percent below 10; inactive = the rest.

Consider 13 compounds from PubChem BioAssay (NCI).

Regarding `COc1ccc(/C(=C\c2cc(OC)c(OC)c(OC)c2)C(=O)N2CCCNCC2)cc1`, the growth is 103% in the assay with HCT-15 colon; 106% in the assay on HT29 colon; 88.7% in the assay on SNB-75 CNS; 100% with SNB-19 CNS; 109% in the assay on U251 CNS; 91.8% with PC-3 prostate. Moreover, the growth with SK-MEL-5 melanoma was 99.7%; in the assay with UACC-62 melanoma, 105%; in the assay on LOX IMVI melanoma, 103%; in the assay with SK-MEL-28 melanoma it was 111%.
As to `COc1cc2c(cc1OCCCOc1cc3c(cc1OC)C(=O)N1CCC[C@H]1C=N3)C=CC(C)(C)O2`, the growth is 89.9% in the assay on HCT-15 colon; 99.7% in the assay on HT29 colon; 93.8% in the assay on SNB-75 CNS; 85.9% in the assay on SNB-19 CNS; 66.6% with U251 CNS; 78.9% in the assay with PC-3 prostate. In addition, the growth in the assay with SK-MEL-5 melanoma was 66.4%; in the assay with UACC-62 melanoma, 81%; with LOX IMVI melanoma, 69.6%; with SK-MEL-28 melanoma, 33.2%.
As to `O=[N+]([O-])c1cc(F)c2cccnc2c1O`, the growth in the assay on HCT-15 colon was 92.1%; in the assay with HT29 colon it was 111%; with SNB-75 CNS, 86%; in the assay on SNB-19 CNS it was 93%; in the assay on U251 CNS, 91.9%; in the assay on PC-3 prostate, 96.6%. Moreover, the growth with SK-MEL-5 melanoma is 90.2%; with UACC-62 melanoma, 92.9%; in the assay with LOX IMVI melanoma, 84.7%; in the assay on SK-MEL-28 melanoma, 135%.
Take `C=CC[C@]1(O)CC[C@H]2[C@@H]3CCc4cc(O)ccc4[C@H]3CC[C@@]21C`: the growth in the assay with HCT-15 colon was 81.4%; with HT29 colon, 91.2%; in the assay with SNB-75 CNS, 75.7%; in the assay on SNB-19 CNS, 94.4%; in the assay on U251 CNS, 93.4%; in the assay with PC-3 prostate, 85.6%. Besides, the growth was 99.6% in the assay with SK-MEL-5 melanoma, 89.4% in the assay with UACC-62 melanoma, 92.6% in the assay on LOX IMVI melanoma and 101% in the assay with SK-MEL-28 melanoma.
For `CCN(C(=O)Nc1cccc2ccccc12)c1ccccc1`, the growth in the assay on HCT-15 colon was 90.8%; in the assay with HT29 colon, 103%; in the assay on SNB-75 CNS it was 92.4%; in the assay with SNB-19 CNS it was 102%; with U251 CNS it was 97.7%; in the assay with PC-3 prostate, 85.9%. Besides, the growth in the assay with SK-MEL-5 melanoma was 95.5%; in the assay on UACC-62 melanoma, 80.5%; with LOX IMVI melanoma, 102%; with SK-MEL-28 melanoma it was 112%.
`CCc1ccc2c(c1)N(CCO)C1=C(C(=O)OC1)C2c1cccc(Cl)c1` (stereo not given): the growth was 15.9% in the assay on HCT-15 colon; 4.49% (active) with HT29 colon; 18.9% in the assay with SNB-75 CNS; 36.4% with SNB-19 CNS; 18.1% with U251 CNS; 28.8% in the assay on PC-3 prostate. The growth was 32.1% with SK-MEL-5 melanoma, 21.8% with UACC-62 melanoma, 44.3% in the assay with LOX IMVI melanoma and 50.3% in the assay on SK-MEL-28 melanoma.
For the compound `Cc1cc(O)c(C2=NN(c3ccc(S(N)(=O)=O)cc3)C(c3ccc(Cl)cc3)C2)c(C)c1Cl` (stereo not given), the growth is 65.2% in the assay on HCT-15 colon; 55.1% with HT29 colon; 67.4% in the assay with SNB-75 CNS; 89.8% in the assay with SNB-19 CNS; 70% in the assay with U251 CNS; 12.1% in the assay with PC-3 prostate. The growth in the assay with SK-MEL-5 melanoma is 81.7%; in the assay on UACC-62 melanoma it was 53%; in the assay on LOX IMVI melanoma it was 52.4%; in the assay with SK-MEL-28 melanoma it was 76.3%.
As to `CC(=O)O[C@H]1[C@H](CC#CC#CC[C@@H]2C[C@]3(C)[C@H]4CC=C5[C@H]6[C@@H](C)[C@H](C)CC[C@]6(C(=O)NCCN(CCN)CCN)CC[C@@]5(C)[C@]4(C)CC[C@H]3C(C)(C)[C@H]2OC(C)=O)C[C@]2(C)[C@H]3CC=C4[C@H]5[C@@H](C)[C@H](C)CC[C@]5(C(=O)NCCN(CCN)CCN)CC[C@@]4(C)[C@]3(C)CC[C@H]2C1(C)C`, the growth in the assay on HCT-15 colon is 26.8%; with HT29 colon it was 58.1%; in the assay with SNB-75 CNS, 68.1%; with SNB-19 CNS, 31.9%; in the assay with U251 CNS, 36.2%; in the assay with PC-3 prostate, 51.7%. Also, the growth in the assay with SK-MEL-5 melanoma was 92.2%; in the assay on UACC-62 melanoma it was 40.9%; in the assay with LOX IMVI melanoma, 50.9%; in the assay with SK-MEL-28 melanoma, 85%.
For the compound `C/C(=N\OC(=O)Nc1cccc(Cl)c1)c1ccccc1`, the growth in the assay on HCT-15 colon was 94.2%; in the assay with HT29 colon, 94.4%; in the assay on SNB-75 CNS, 80.4%; with SNB-19 CNS, 106%; in the assay on U251 CNS it was 93.5%; in the assay on PC-3 prostate it was 94%. For the same compound, the growth in the assay with SK-MEL-5 melanoma was 94.8%; in the assay with UACC-62 melanoma it was 93.7%; with LOX IMVI melanoma, 110%; in the assay with SK-MEL-28 melanoma it was 95.2%.
Turning to `COc1cc(C2Nc3ccccc3S2)cc(CN2CCOCC2)c1O` (stereo not given), the growth with HCT-15 colon is 52.3%; in the assay with HT29 colon, 93.4%; with SNB-75 CNS, 46%; with SNB-19 CNS it was 75.9%; in the assay on U251 CNS, 86.7%; with PC-3 prostate, 82.1%. In addition, the growth was 50.6% in the assay on SK-MEL-5 melanoma, 57.3% in the assay on UACC-62 melanoma, 78.2% in the assay on LOX IMVI melanoma and 68.6% in the assay on SK-MEL-28 melanoma.
As for `Cc1cc(C)c2c(n1)sc1c(Nc3ccc(O)cc3)ncnc12`, the growth in the assay on HCT-15 colon was 51.7%; in the assay on HT29 colon, 40%; in the assay with SNB-75 CNS it was 50.4%; with SNB-19 CNS, 31%; in the assay with U251 CNS, 26.6%; in the assay on PC-3 prostate, 47.2%. Moreover, the growth in the assay on SK-MEL-5 melanoma was 25.6%; in the assay on UACC-62 melanoma it was 16.1%; with LOX IMVI melanoma, 13.1%; in the assay on SK-MEL-28 melanoma it was 77.7%.
`O=C(Nc1cccc(Cl)c1)Nc1cc(C(F)(F)F)ccc1Cl`: the growth in the assay on HCT-15 colon is 9.83% (active); in the assay on HT29 colon, 4.03% (active); with SNB-75 CNS, 18.2%; in the assay on SNB-19 CNS it was 16.6%; in the assay with U251 CNS, 6.86% (active); in the assay on PC-3 prostate, -3.53% (active). Besides, the growth is 24.4% with SK-MEL-5 melanoma, -8.9% (active) in the assay with UACC-62 melanoma, -11.8% (active) with LOX IMVI melanoma and 25.5% with SK-MEL-28 melanoma.
As for `CCCCCCCCCCCCCCCc1cc(O)ccc1[N+](=O)[O-]`, the growth with HCT-15 colon was 73.7%; in the assay with HT29 colon it was 107%; in the assay with SNB-75 CNS it was 83.1%; in the assay with SNB-19 CNS it was 99.9%; in the assay on U251 CNS, 70.1%; with PC-3 prostate it was 59.5%. For the same compound, the growth was 76.1% in the assay with SK-MEL-5 melanoma, 67.9% in the assay with UACC-62 melanoma, 98% in the assay on LOX IMVI melanoma and 102% with SK-MEL-28 melanoma.
